# From PubChem
# D2 PAM-1 = D2 dopamine receptor (human) potentiation. P14416. HEK293 T-REx D2, calcium flux, EC20 dopamine potentiation. potentiation, % at 10 µM. actives 0.34% (n = 340,000). AID 485347;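 active = potentiation over 3 SD above the plate norm, cut at about 30% in these data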
# Target sequence (P14416 whole entry, looked up): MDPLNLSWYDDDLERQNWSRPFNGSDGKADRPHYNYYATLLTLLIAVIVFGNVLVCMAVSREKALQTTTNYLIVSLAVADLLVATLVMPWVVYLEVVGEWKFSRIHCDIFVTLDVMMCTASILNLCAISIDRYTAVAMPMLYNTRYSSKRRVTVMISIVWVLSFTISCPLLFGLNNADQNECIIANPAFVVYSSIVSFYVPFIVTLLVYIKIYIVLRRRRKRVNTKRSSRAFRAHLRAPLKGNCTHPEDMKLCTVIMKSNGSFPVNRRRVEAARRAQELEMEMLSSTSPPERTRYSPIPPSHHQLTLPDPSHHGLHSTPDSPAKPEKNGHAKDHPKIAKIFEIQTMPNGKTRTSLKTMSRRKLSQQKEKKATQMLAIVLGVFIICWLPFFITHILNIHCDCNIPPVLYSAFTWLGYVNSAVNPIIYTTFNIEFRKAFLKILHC
#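 Calcium flux readout, no-wash dye, 1 read/s. Inducible HEK293 Trex D2 line, overnight 30 C. Compound alone 180 s (agonist flags), then EC20 dopamine, another 180 s to score potentiation.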
# D2 ag-1 = activates the human D2 dopamine receptor; DiscoveRx PathHunter D2 beta-arrestin, luminescence, 90 min; 100% = 57 uM dopamine signal; activation, % (test concentration not listed); actives 0.084% (n = 360,000); AID 624465; in the data active = activation above about 40%; inconclusive = between about 15% and that limit
#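 DiscoveRx PathHunter D2 beta-arrestin cells (2,100/well) attached overnight, then compound-stimulated 90 min at 37 C in HBSS/10 mM HEPES/0.1% Tween-20 buffer; beta-galactosidase complementation read by luminescence after 1 h at ambient temperature. Dopamine 57 uM final (EC100) as control.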
# D2 PAM-2 = potentiates the human D2 dopamine receptor allosterically; P14416; DiscoveRx D2 beta-arrestin cells, luminescence, 90 min; 100% = 57 uM dopamine signal; potentiation, % (no concentration beside the values); actives 0.23% (n = 360,000); in the data active = potentiation above about 50%; inconclusive = mostly about 30% to 49%
#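 D2 cells co-treated with compound plus 50 nM dopamine (EC20) for 90 min at 37 deg C to detect potentiation. Beta-arrestin recruitment was read as enzyme-fragment luminescence after 1 h at ambient temperature. Full response was set by 57 uM dopamine.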
# D2 ag-2 = D2 dopamine receptor (human) agonism; P14416; HEK293 T-REx D2 cells, calcium flux agonist mode; activation, % at 2 µM; actives 0.53% (n = 340,000);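 active = activation over 3 SD above normal in the single-dose calcium agonist read, cut at about 30% in these data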
#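 Tetracycline-induced HEK293 T-REx cells with force-coupled D2 receptor, plated overnight at 30 C, loaded with no-wash calcium dye. After a 10 s baseline, compound was pin-added and calcium flux read kinetically for 180 s; calcium rises flagged agonists.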
# D2 antag = antagonizes the human D2 dopamine receptor; inhibition, % at 10 µM; HEK293 TREx D2 cells, calcium flux, dopamine EC80; actives 2% (n = 340,000); in the data active = inhibition above about 30%; inactive = below that, where a call was filed
#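 HEK293 T-REx D2 cells, tet-induced, calcium dye no-wash. Cpd pintool add, 180 s kinetic, then EC80 DA, 180 s kinetic. Ca flux read.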
# Hits are given with their value; n = inactive; u = inconclusive; x = no result given. Hits are enriched below; roughly 2.4% of the tested compounds scored in any of these assays.
SMILES,D2 PAM-1,D2 ag-1,D2 PAM-2,D2 ag-2,D2 antag
COc1ccc([N+](=O)[O-])cc1NC(=S)NC(NC(=O)Cc1ccc(OC)c(OC)c1)C(Cl)(Cl)Cl (stereo unspecified),n,n,n,n,74
Nc1cc(C(=O)OCC(=O)Nc2ccc(N3CCOCC3)cc2)ccc1Cl,n,n,n,n,48
OCCCNc1ncnc2sc3c(c12)CCN(Cc1ccccc1)C3,n,n,n,n,n
O=C(COC(=O)CC1SC(N2CCCC2)=NC1=O)Nc1ccc(Br)cc1 (stereo unspecified),n,n,n,n,31
CCOC(=O)C(NC(=O)c1ccccc1)(Nc1cc(C)on1)C(F)(F)F (stereo unspecified),n,n,n,n,31
O=C(Nc1cccc(-c2cccc(F)c2)c1)C1CCN(Cc2ccco2)CC1,n,n,n,n,56
Cc1ccc(NS(=O)(=O)c2ccc(C)c(NC(=O)COc3ccccc3)c2)c(C)c1,n,n,n,n,67
CC(=O)Nc1cc(-c2cccc(C(=O)NCCO)c2)cn2c(-c3cccc(C(F)(F)F)c3)cnc12,x,n,n,x,x
COc1ccc(CN2CCC(CO)(Cc3ccccc3C(F)(F)F)CC2)c(F)c1,n,n,n,n,43
Cc1nc2sccn2c(=O)c1CCN1CCC(=C(c2ccccc2)c2ccc(F)cc2)CC1,n,x,x,n,73
CCCn1c(Nc2ccccc2C)nc2ccccc21,n,n,n,n,42.5
COc1cccc(CNC(=O)CCCN2C(=O)CSc3c2c(C)nn3-c2ccccc2)c1,n,x,x,n,x
CC(C)(C)c1ccc(C(=O)NCCc2csc3nc(-c4ccccc4F)nn23)cc1,n,x,x,n,x
O=C1CCC2CN3CCc4c([nH]c5ccccc45)C3CC2C1 (stereo unspecified),x,n,n,x,x
Clc1ccc2c(c1)C(N1CCNCC1)=Nc1ccccc1O2,n,n,n,n,76
C=C(C)c1cccc(C(C)(C)NC(=O)N2CCN(c3ccccn3)CC2)c1,n,n,n,n,31
CCOC(=O)c1cccc(NC(=O)c2cnc3sc(N4CCOCC4)nn3c2=O)c1,n,x,x,n,x
CC(=O)c1c(C)[nH]c(C(=O)Nc2nc(C)cs2)c1C,n,n,n,n,32.9
Clc1ncccc1-c1nc2ccccc2s1,65.7,n,n,n,n
CC(=O)Nc1cccc(Oc2ncnc3scc(-c4ccc(C)cc4)c23)c1,n,n,n,n,33.9
C=CCNC(=O)c1onc(CSc2ccccc2)c1C(=O)O,n,n,n,n,31.8
COc1ccc(S(N)(=O)=O)cc1C(=O)NCCCN1CCN(c2ccc(C)cc2)CC1,n,n,n,n,48.6
CCOC(=O)c1ccc(NC(=O)c2c(NCc3ccc(OC)c(OC)c3OC)sc3c2CCC(C)C3)cc1 (stereo unspecified),n,x,x,n,x
Cc1cc(C)c(NC(=O)Cn2nc3c(cc2=O)CCCC3)c(C)c1,x,x,x,n,x
CCOCCN1CCN(C2c3ccccc3CSc3ccccc32)CC1 (stereo unspecified),x,n,n,x,x
SMILES,D2 PAM-1,D2 ag-1,D2 PAM-2,D2 ag-2,D2 antag
CN(C(=O)Nc1ccccc1)C1CCCc2ccccc21 (stereo unspecified),n,n,n,n,30.4
CCN(CC)CCNC(=O)c1ccc(NC(=O)COc2ccc3c(c2)CCC3)cc1,n,n,n,n,32
Cc1ccc(NC(=O)N2CCCC2C(=O)NCC2CCCCC2)cc1 (stereo unspecified),n,n,n,n,35.3
O=C(Nc1cccc(Cl)c1)c1nc[nH]c1C(=O)NCCCCNC(=O)c1[nH]cnc1C(=O)Nc1cccc(Cl)c1,x,n,n,x,x
CCc1nn2c(-c3ccccc3OC)ccnc2c1-c1ccc(F)cc1,n,x,x,n,x
Cc1nc(NS(=O)(=O)c2ccccc2)sc1NC(=O)Nc1ccccc1,n,u,n,n,55
Cc1cc2oc(=O)cc(CSc3nnc(-c4cccs4)o3)c2cc1C(C)C,n,n,n,n,36
CC(=O)Nc1c(C(=O)Nc2cccc(C)c2)nnn1-c1ccc(C)cc1,n,x,x,n,x
CCOC(=O)C1=C(c2ccccc2)NC(SCC(=O)Nc2ccc(C)cc2)=C(C#N)C1c1ccco1 (stereo unspecified),n,n,n,n,55
CC(=O)OC(C)CS(=O)(=O)c1ccccc1 (stereo unspecified),n,n,n,n,30
CC1(C(=O)NCC2CC2)CCN1C(=O)C1(c2ccc(Cl)cc2)CC1 (stereo unspecified),x,n,n,x,x
COc1cccc(C(=O)Nc2cccc(C(=O)OCc3cc(=O)n4nc(C5CC5)sc4n3)c2)c1,n,x,x,n,x
CC(=O)Nc1nc(N)n(-c2ccccc2)n1,n,n,n,n,n
O=C(Nc1ccccc1)C1=C(c2ccccc2)S(=O)(=O)CCS1(=O)=O,58,n,n,n,n
CCOC(=O)C(C(=O)OCC)C(Nc1cccc(Br)c1)c1ccccc1 (stereo unspecified),n,n,n,n,n
COc1ccc(C(C)(C)C)cc1NC(=O)c1c(C)noc1C,n,n,n,n,n
O=C(Nc1ccc(F)c(F)c1)c1ccc(-n2cncn2)c([N+](=O)[O-])c1,n,n,n,n,n
CCc1cc(C(=O)NCC(c2ccco2)N2CCCCC2)sc1C (stereo unspecified),n,n,n,n,38.6
CN(CCNC(=O)C1CCC(=O)N(Cc2cccc(F)c2)C1)CCc1ccccc1 (stereo unspecified),n,n,n,n,n
COc1ccc(C(O)c2nc(-c3cccc(NC(C)=O)c3)cs2)cc1 (stereo unspecified),x,n,n,x,x
Cc1cccc(/C(N)=N/OC(=O)c2ccc(F)cc2)c1,n,n,n,n,n
O=C(COC(=O)c1cccs1)Nc1cccc(S(=O)(=O)N2CCOCC2)c1,n,n,n,n,36.4
Cn1c(CS(=O)Cc2c(Cl)cccc2Cl)nnc1SCc1ccc(Cl)cc1 (stereo unspecified),n,n,n,n,31
Cc1nc2ccccc2c(C)c1C(=O)c1ccccc1,n,n,n,n,30.1
NC(=O)[C@@H]1[C@@H]2C(=O)N(c3ccc(F)cc3)C(=O)[C@@H]2[C@H]2C=Cc3ccccc3N21,n,n,n,n,n
SMILES,D2 PAM-1,D2 ag-1,D2 PAM-2,D2 ag-2,D2 antag
COc1ccccc1/C=C\C(=O)NCC(=O)N/N=C/c1cccc(OC)c1O,n,n,n,n,49
COc1ccc(Cn2c(SCc3ccc(C(=O)NCc4cccs4)cc3)nc3ccncc32)cc1,n,x,x,n,x
Cc1ccc(N2C(=O)C3C(C2=O)C(C(=O)c2ccc(Cl)cc2)N2CCCC32)cc1 (stereo unspecified),n,n,n,n,33
O=C(Cn1nc(-c2ccccc2)c2cnc3ccc(F)cc3c21)NC1CCCC1,x,x,x,n,x
O=C(O)Cc1sc(Nc2ccccc2)nc1-c1ccccc1,n,x,x,n,x
COc1ccc(N2CCN(c3nc(Cl)nc(Nc4ccc(F)cc4)n3)CC2)cc1,n,n,n,n,n
